# Source: PubChem BioAssay (EPA / NIEHS)
# Inconclusive results are not listed. Activity calls are given as the source filed them. How the source made its calls, unless noted: active means hit-call score of the fitted dose curve at least 0.9, where 1 is the maximum; inconclusive means response in the unintended direction; inactive means score below 0.9.
# Assays:
# [1] = target: human Matrix Metalloproteinase-9 (MMP9), MMP9 (gene 4318) (UniProt P14780); assay: NVS_ENZ_hMMP9: NovaScreen (NVS) Enzymatic Assay for human Matrix Metalloproteinase-9 (MMP9) (AID 2283190);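 further: cell-free recombinant MMP9 protease activity read by fluorescent substrate signal; active means inhibition seen as loss of fluorescence signal versus DMSO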
# Method in brief: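 Extracted enzyme, fluorescent substrate, 1 h post-dose read. Single conc 25 uM in duplicate, then concentration series for actives. Activity = signal loss relative to DMSO negative control.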
# [2] = target: human Ephrin type-A Receptor 1 (EphA1), EPHA1 (gene 2041) (UniProt P21709); assay: NVS_ENZ_hEphA1: NovaScreen (NVS) Enzymatic Assay for human Ephrin type-A Receptor 1 (EphA1) (AID 2283158);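 further: activity is signal loss versus DMSO meaning EphA1 kinase inhibition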
# Method in brief: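 Here the EphA1 protein is recombinant and the substrate fluorescent, with electrophoretic separation before fluorescence detection at 1 hour. Signal loss against DMSO defines activity; plate controls included; follow-up concentration series reach 50 uM.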
# [3] = target: Cytochrome P450 2C19 (Homo sapiens) (UniProt P33261); assay: NVS_ADME_hCYP2C19: NovaScreen (NVS) CYP450-related Enzyme Activity (ADME) Assay for human CYP2C19 (AID 2283113);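 further: potency for inhibition seen as loss of fluorescent signal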
# Method in brief: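 Biochemical CYP2C19 inhibition screen: insect-cell recombinant protein plus fluorescent substrate, 1 h, fluorescence intensity. Acetonitrile defined baseline activity. Single 10 uM concentration in duplicate, with concentration-response follow-up for actives.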
# [4] = target: Cytochrome P450 3A4 (Homo sapiens) (UniProt P08684); assay: NVS_ADME_hCYP3A4: NovaScreen (NVS) CYP450-related Enzyme Activity (ADME) Assay for human CYP3A4 (AID 2283110)
# Method in brief: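 Cell-free recombinant enzyme expressed in insect cells; fluorescent substrate turnover read after 0.33 h, acetonitrile as negative control. Primary screen in duplicate at 10 uM, actives then tested in concentration series.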
# [5] = target: human Dual Specificity Protein Phosphatase 3 (DUSP3), DUSP3 (gene 1845) (UniProt P51452); assay: NVS_ENZ_hDUSP3: NovaScreen (NVS) Enzymatic Assay for human Dual Specificity Protein Phosphatase 3 (DUSP3) (AID 2283152);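 further: phosphatase activity of recombinant human DUSP3 on a fluorogenic substrate without cells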
# Method in brief: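 Cell-free assay with recombinant human DUSP3 and fluorogenic substrate, read by fluorescence intensity. Primary screen ran duplicate at 25 uM; actives followed up in concentration series; loss of signal versus DMSO scored.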
# [6] = target: rat CYP2A1, Cyp2a1 (gene 24894) (UniProt P11711); assay: NVS_ADME_rCYP2A1: NovaScreen (NVS) CYP450-related Enzyme Activity (ADME) Assay for rat CYP2A1 (AID 2283114; active means hit-call score of the fitted dose curve at least 0.9, where 1 is the maximum; inactive means score below 0.9)
# Method in brief: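 Recombinant rat CYP2A1, cell-free, fluorogenic substrate turnover read by fluorescence intensity 0.75 h after dosing. Primary screen at 10 uM in duplicate; actives rerun as concentration-response up to 20 uM; loss of signal versus acetonitrile control.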
# [7] = target: rat CYP2C13, Cyp2c13 (gene 171521) (UniProt P20814); assay: NVS_ADME_rCYP2C13: NovaScreen (NVS) CYP450-related Enzyme Activity (ADME) Assay for rat CYP2C13 (AID 2283121)
# Method in brief: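 Recombinant rat CYP2C13 with fluorogenic substrate, 0.75 h cell-free incubation; primary screen in duplicate at 10 uM, actives followed in concentration series. Fluorescence loss relative to acetonitrile control indicates inhibition.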
# [8] = target: Mitogen-activated protein kinase 3 (Homo sapiens) (UniProt P27361); assay: NVS_ENZ_hMAPK3: NovaScreen (NVS) Enzymatic Assay for human Mitogen-Activated Protein Kinase 3 (MAPK 3) (AID 2283177)
# Method in brief: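 Cell-free enzymatic assay with recombinant protein and specific substrate; fluorescence and electrophoretic mobility shift read-out 1 h after dosing. Primary screen duplicate at 25 uM; actives then run in concentration-response up to 50 uM, loss of signal versus DMSO.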
# [9] = target: human Beta-secretase (BACE), BACE1 (gene 23621) (UniProt P56817); assay: NVS_ENZ_hBACE: NovaScreen (NVS) Enzymatic Assay for human Beta-secretase (BACE) (AID 2283140);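 further: hits are inhibitors that reduce fluorescent substrate signal versus DMSO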
# Method in brief: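 Compounds were first tested in duplicate at 25 uM, then actives in concentration series, against recombinant BACE1 from SF9 cells. Enzyme activity was measured by fluorescence intensity 1 hour after dosing, with DMSO as negative control.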
# [10] = target: human Caspase 5 (CASP5), CASP5 (gene 838) (UniProt P51878); assay: NVS_ENZ_hCASP5: NovaScreen (NVS) Enzymatic Assay for human Caspase 5 (CASP5) (AID 2283137)
# Method in brief: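 E. coli-derived enzyme, cell-free, 2 h incubation, fluorescence intensity. 25 uM duplicate single-point; hits → concentration series to 50 uM. DMSO baseline, positive/negative controls on every plate.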
# Sequence of human Ephrin type-A Receptor 1 (EphA1), EPHA1 (gene 2041) (P21709 whole entry, looked up): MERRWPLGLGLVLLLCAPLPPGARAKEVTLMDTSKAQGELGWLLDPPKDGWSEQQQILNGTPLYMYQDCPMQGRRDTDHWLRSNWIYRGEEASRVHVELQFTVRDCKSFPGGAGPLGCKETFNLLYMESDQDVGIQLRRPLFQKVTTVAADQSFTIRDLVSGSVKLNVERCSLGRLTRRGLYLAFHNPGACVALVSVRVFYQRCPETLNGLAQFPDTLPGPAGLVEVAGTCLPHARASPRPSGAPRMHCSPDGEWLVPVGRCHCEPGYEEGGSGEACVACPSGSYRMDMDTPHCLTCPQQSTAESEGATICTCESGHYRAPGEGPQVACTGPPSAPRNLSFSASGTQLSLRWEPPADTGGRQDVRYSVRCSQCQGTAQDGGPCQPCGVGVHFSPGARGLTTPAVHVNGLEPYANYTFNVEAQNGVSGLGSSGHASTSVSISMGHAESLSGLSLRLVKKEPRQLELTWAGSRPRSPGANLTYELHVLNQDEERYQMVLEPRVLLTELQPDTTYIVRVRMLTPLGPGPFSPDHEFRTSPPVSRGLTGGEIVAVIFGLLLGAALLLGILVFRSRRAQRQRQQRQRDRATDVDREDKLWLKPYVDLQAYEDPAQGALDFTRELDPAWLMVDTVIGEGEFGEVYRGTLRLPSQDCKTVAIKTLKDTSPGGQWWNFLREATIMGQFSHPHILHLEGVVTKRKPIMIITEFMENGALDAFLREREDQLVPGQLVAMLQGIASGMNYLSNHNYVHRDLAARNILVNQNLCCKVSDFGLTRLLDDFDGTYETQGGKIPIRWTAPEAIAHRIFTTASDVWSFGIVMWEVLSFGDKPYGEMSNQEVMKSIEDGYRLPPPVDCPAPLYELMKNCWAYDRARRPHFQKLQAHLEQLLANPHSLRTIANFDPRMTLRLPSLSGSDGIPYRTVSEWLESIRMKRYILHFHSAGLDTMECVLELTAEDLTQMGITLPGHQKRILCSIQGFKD
# Sequence of human Matrix Metalloproteinase-9 (MMP9), MMP9 (gene 4318) (P14780 whole entry, looked up): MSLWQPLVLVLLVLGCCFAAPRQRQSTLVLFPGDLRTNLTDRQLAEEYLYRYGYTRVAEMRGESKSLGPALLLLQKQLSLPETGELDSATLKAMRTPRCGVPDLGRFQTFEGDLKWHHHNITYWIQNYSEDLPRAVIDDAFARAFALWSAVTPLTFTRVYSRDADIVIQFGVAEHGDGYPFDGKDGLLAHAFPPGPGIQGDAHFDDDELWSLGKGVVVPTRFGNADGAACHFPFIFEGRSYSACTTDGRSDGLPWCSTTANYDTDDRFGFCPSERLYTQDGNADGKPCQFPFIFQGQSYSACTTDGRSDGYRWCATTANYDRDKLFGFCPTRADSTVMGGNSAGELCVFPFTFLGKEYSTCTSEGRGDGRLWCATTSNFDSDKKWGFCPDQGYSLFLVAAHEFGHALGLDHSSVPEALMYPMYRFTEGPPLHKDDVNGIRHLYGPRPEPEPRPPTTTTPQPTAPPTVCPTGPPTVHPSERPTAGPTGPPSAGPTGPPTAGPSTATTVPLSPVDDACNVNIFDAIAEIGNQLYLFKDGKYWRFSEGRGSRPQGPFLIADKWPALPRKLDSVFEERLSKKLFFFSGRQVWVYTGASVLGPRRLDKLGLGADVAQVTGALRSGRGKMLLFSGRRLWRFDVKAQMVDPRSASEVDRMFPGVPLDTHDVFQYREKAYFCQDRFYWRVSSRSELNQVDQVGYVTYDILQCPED
# Sequence of human Caspase 5 (CASP5), CASP5 (gene 838) (P51878 whole entry, looked up): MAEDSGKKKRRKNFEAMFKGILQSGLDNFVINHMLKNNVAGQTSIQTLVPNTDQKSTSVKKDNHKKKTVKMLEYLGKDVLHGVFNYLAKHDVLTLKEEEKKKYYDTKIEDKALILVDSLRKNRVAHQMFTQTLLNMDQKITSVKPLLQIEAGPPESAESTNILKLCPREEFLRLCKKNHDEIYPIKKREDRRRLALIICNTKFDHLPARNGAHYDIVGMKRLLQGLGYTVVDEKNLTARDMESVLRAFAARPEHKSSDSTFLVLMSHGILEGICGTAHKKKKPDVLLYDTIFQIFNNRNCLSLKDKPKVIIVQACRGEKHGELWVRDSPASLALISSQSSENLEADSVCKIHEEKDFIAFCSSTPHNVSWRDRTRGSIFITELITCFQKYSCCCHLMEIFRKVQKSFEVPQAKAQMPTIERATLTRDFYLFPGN
# Sequence of human Beta-secretase (BACE), BACE1 (gene 23621) (P56817 whole entry, looked up): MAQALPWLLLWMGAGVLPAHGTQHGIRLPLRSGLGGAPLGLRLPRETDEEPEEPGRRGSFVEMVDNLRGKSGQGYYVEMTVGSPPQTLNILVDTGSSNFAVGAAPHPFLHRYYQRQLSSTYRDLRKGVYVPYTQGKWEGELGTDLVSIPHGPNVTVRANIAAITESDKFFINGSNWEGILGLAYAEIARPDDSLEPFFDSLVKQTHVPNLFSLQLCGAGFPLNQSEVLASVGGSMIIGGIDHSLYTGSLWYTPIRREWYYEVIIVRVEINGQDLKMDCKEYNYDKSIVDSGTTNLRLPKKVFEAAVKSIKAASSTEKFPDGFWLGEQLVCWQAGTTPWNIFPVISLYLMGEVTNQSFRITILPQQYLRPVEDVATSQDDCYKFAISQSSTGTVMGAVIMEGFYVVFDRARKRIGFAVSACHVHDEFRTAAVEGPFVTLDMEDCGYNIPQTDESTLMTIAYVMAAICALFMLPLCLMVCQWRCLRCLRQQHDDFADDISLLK
# Sequence of human Dual Specificity Protein Phosphatase 3 (DUSP3), DUSP3 (gene 1845) (P51452 whole entry, looked up): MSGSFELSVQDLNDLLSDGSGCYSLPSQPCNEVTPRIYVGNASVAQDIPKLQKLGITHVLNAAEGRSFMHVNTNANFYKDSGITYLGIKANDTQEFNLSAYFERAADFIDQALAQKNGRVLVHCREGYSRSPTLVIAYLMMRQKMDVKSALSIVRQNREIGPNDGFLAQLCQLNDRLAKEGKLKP
# Sequence of rat CYP2A1, Cyp2a1 (gene 24894) (P11711 whole entry, looked up): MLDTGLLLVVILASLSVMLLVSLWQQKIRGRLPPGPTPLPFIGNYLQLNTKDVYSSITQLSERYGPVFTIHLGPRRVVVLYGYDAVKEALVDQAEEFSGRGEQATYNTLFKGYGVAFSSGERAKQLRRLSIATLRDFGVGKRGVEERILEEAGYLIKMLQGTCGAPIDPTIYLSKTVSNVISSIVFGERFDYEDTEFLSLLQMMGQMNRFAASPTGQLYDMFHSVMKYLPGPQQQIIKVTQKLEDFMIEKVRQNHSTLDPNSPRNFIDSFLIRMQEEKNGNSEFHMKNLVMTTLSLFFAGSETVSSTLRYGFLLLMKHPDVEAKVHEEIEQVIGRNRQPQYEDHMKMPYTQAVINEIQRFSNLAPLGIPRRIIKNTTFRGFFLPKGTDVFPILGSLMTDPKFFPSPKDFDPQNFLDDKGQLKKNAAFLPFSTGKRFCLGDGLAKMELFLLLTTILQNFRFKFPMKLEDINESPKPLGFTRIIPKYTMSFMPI
# Sequence of Cytochrome P450 3A4 (Homo sapiens) (P08684 whole entry, looked up): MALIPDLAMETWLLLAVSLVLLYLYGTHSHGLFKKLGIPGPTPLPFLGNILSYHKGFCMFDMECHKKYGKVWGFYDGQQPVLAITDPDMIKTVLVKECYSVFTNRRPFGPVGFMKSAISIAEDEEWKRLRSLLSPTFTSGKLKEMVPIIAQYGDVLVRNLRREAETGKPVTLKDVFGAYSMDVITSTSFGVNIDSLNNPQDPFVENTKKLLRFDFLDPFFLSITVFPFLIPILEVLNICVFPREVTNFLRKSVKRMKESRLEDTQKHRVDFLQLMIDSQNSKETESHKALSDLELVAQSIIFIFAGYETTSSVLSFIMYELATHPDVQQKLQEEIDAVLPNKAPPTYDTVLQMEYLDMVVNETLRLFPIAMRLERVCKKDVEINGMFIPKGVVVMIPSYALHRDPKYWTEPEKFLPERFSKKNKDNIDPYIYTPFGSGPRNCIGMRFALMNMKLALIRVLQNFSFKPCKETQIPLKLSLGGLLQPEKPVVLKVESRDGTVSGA
# Sequence of rat CYP2C13, Cyp2c13 (gene 171521) (P20814 whole entry, looked up): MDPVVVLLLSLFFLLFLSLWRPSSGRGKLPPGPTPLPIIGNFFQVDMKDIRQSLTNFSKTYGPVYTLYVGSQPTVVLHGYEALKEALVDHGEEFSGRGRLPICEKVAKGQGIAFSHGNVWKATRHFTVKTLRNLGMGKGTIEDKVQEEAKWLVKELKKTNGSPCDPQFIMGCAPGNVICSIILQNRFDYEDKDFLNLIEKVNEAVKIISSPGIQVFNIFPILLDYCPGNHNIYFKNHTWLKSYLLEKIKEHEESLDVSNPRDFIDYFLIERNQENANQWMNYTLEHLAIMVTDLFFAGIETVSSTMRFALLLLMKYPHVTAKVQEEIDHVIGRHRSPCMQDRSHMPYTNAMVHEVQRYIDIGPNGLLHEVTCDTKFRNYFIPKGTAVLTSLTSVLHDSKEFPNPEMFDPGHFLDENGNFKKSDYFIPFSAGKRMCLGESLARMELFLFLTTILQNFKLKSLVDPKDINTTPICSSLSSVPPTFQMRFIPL
# Sequence of Mitogen-activated protein kinase 3 (Homo sapiens) (P27361 whole entry, looked up): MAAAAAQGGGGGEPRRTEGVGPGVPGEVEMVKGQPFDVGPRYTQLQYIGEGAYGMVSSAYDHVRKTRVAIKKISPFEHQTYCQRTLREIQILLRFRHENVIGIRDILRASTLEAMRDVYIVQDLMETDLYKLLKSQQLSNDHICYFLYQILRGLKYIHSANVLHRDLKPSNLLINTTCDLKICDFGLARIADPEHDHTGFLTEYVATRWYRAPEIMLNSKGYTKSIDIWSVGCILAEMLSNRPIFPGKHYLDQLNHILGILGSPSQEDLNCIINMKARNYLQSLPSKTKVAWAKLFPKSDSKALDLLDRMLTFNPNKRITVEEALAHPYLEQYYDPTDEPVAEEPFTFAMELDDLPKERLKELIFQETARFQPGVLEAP
smiles,measurement,setting,value
CC(=O)CCC(C)C,outcome,[1],inactive
C=CCOC(=O)CC(C)C,outcome,[2],inactive
c1ccc(C[P+](c2ccccc2)(c2ccccc2)c2ccccc2)cc1,AC50,[3],1.87 µM (active)
COC(=O)c1ccc(C=O)cc1,AC50,[4],0.00779 µM (active)
CC(C)CCCC(C)CCO (centres undefined),AC50,[1],6.27 µM (active)
O=C(c1ccccc1)c1ccc(O)cc1O,AC50,[5],16.5 µM (active)
same,outcome,[2],inactive
same,AC50,[1],13.7 µM (active)
C[C@]12CC[C@H]3C(=CCc4cc(O)ccc43)[C@@H]1CCC2=O,AC50,[3],1.95 µM (active)
CCCCCCCCn1sc(Cl)c(Cl)c1=O,AC50,[3],8.26 µM (active)
same,outcome,[6],inactive
same,outcome,[7],inactive
CCCCCCCCCCCCCC[P+](CCCC)(CCCC)CCCC,AC50,[8],20.2 µM (active)
same,AC50,[1],2.12 µM (active)
Cc1cc(O)c(C(C)(C)C)cc1C(C)(C)C,outcome,[2],inactive
Brc1nc2ccccc2s1,outcome,[2],inactive
Cc1ccc(O)c(-n2nc3ccccc3n2)c1,AC50,[1],9.4 µM (active)
CCC(C)CO (centres undefined),outcome,[9],inactive
same,AC50,[1],6.58 µM (active)
Cc1cc(=O)[nH]c(C(C)C)n1,AC50,[2],9.31 µM (active)
CC1=CCC2C(=O)OC(=O)C2C1 (centres undefined),outcome,[2],inactive
O=C1C=CC(=O)N1c1ccc(Cc2ccc(N3C(=O)C=CC3=O)cc2)cc1,AC50,[10],4.26 µM (active)
same,outcome,[2],inactive
same,AC50,[1],2.59 µM (active)
CC1=CC2C3C=CC(C3)C2C1C (centres undefined),AC50,[10],13.1 µM (active)
O=C1c2c(O)ccc(Nc3ccc(CCO)cc3)c2C(=O)c2c([N+](=O)[O-])ccc(O)c21,AC50,[3],4.49 µM (active)
same,AC50,[10],0.148 µM (active)
same,AC50,[9],0.129 µM (active)
same,AC50,[5],2.37 µM (active)
